Our source for the Potency values is PubChem BioAssay AID504850 (National Center for Advancing Translational Sciences (NCATS), 2011).

Out of some 2,300 compounds screened, about 1,200 (52%) were called active. Not shown: some 34% with an inconclusive outcome. Calls follow the shape of the dose curve; as a rule, active = well fitted inhibition curve with a large enough effect; inconclusive = small, poorly fitted or top-dose-only effect, or effect the other way; inactive = no such curve, though single readings can be large or run the other way. The set was probably picked from earlier hits. The list shows a part of the results.
Potency is read from the fitted curve at half-maximal effect.

The assay is described as follows: Confirmation screen for delayed death inhibitors of the malarial parasite plastid, 48 hour incubation. Also: nearly all actives have a fitted effect of over 65% in size. To be noted: P. falciparum-infected erythrocytes, luciferase growth; series mostly up to 28.7 µM. The procedure, abridged:
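Single-generation (48 h, 37 C) exposure of integrated firefly luciferase-reporter P. falciparum in red cells, 0.1% parasitemia at 2% hematocrit, Albumax-supplemented RPMI. Falling luciferase signal marks parasite growth inhibition.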
For the molecule `CC[C@@H](C(=O)[C@@H](C)[C@@H](O)[C@H](C)CCc1ccc(C)c(O)c1C(=O)O)[C@H]1O[C@](CC)([C@H]2CC[C@](O)(CC)[C@H](C)O2)C[C@@H]1C`, the Potency was 0.708 µM (active). The result for `NC(=O)COc1ccc(C(=O)/C=C2/C(=O)Nc3ccccc32)cc1` reads “inactive”; that for `O=C1CSC(c2cccnc2)N1CCc1ccccn1` (stereo unspecified), “inactive”. With `Fc1ccc(C2CC(c3ccco3)=NN2c2ccccc2)cc1` (stereo unspecified), the Potency entry is “inactive”.

Regarding `CCCCSc1nnc(-c2cc3c(C(F)(F)F)nn(C)c3s2)n1C`, the Potency is 12.6 µM (active). The same measure for `Cc1ccc(C(=O)NC2CCCCC2)cc1S(=O)(=O)N1CCCC1`: 11.2 µM (active). On to `COC(=O)C1=C(C)N(CC2CC2)C(=NCc2cc(OC)c(OC)c(OC)c2)N[C@H]1c1ccccc1`, for which the Potency was 12.6 µM (active). The result for `Cc1cc(C)n2nc(C(=O)N/N=C/c3c4ccccc4cc4ccccc34)nc2n1` reads 8.91 µM (active); that for `O=C(CCl)Nc1ccc2c(c1)OCO2`, 2.24 µM (active); that for `Cn1c(=O)c(=O)n(C)c2cc(N3CCCCC3)c(NS(=O)(=O)c3ccc(Br)cc3)cc21`, 11.2 µM (active). The same measure for `Cc1cc(C(C)(C)C)cc(C)c1CCNC(=O)c1ccc[n+]([O-])c1`: 14.1 µM (active). `CCOC(=O)c1c(-c2ccc(-c3ccccc3)cc2)csc1NC(=O)c1cccc(N2C(=O)CCC2=O)c1`: the Potency was 5.01 µM (active). For the molecule `O=C(/C=C/c1cccnc1)c1ccc(O)cc1`, the Potency was 15.8 µM (active). As to `O=C(Nc1ccc(F)cc1)c1ccc(CN2CCc3ccccc3C2)cc1`, the Potency is 12.6 µM (active). For `COc1ccc2[nH]cc(CCCN3C(=O)c4ccccc4C3=O)c2c1`, the Potency result was “inactive”.

Take `CCN(Cc1ccccc1)C(=O)CSc1ncn[nH]1`: the Potency result is “inactive”. The result for `COc1cc(CNC(=O)CCn2nc(C)c3c(C)n(-c4ccccc4)nc3c2=O)cc(OC)c1OC` reads 12.6 µM (active); that for `CN(C)S(=O)(=O)c1cc(NC(=O)c2cc(=O)c3ccccc3o2)ccc1Cl`, 11.2 µM (active); that for `COc1ccc2c(c1)c(C(=O)N/N=C/c1ccc(OC)c(OC)c1)c(C)n2C`, 10 µM (active). The result for `COc1ccc(-c2cc(CNC(=O)CCl)on2)cc1` reads 1.58 µM (active); that for `CCOc1ccc(/C=C2\SC(=S)N(C(C(=O)O)c3ccccc3)C2=O)cc1OC` (stereo unspecified), “inactive”; that for `CCC(C)(C)NC(=O)C(c1cccc(OC)c1OC)N(CC(C)C)C(=O)CCC(=O)Nc1cc(C)on1` (stereo unspecified), 10 µM (active). The result for `O=C(CSc1nnc(CNc2ccc(F)cc2)o1)c1ccccc1` reads “inactive”; that for `O=S(=O)(Nc1ccc(O)c(Sc2nc3ccccc3s2)c1)c1cccc2ccccc12`, 15.8 µM (active).

Regarding `Brc1ccccc1-c1nnc(COc2ncnc3c2cnn3-c2ccccc2)o1`, the Potency entry was “inactive”. `CC1(C)Cc2c(ccc3ccccc23)C(c2cc3ccccc3oc2=O)=N1`: the Potency is 12.6 µM (active).

For the molecule `CN(C)c1cc[n+](Cc2c(Cl)cccc2Cl)cc1`, the Potency was 2.24 µM (active). `O=C(/C=C/c1ccccc1Cl)c1ccccc(=O)c1O`: the Potency was 10 µM (active). With `COc1cccc([C@@H]2Oc3ccc(OC)cc3C(=O)[C@H]2O)c1`, the Potency was 7.94 µM (active). The result for `COc1ccc(Cl)cc1/C=C/c1ccc2cccc(O)c2n1` reads 6.31 µM (active). The result for `COc1ccc(/C=C/C(=O)c2ccc(NS(=O)(=O)c3ccc(C)cc3)cc2)cc1O` reads 7.94 µM (active); that for `CCCCCn1c(=O)c2ccccc2n2c(CCl)nnc12`, 10 µM (active). Regarding `Clc1cccc(Cl)c1C[n+]1ccc2ccccc2c1`, the Potency was 2.82 µM (active).

Consider `C=CCNC(=O)c1onc(CSc2ccc(Cl)cc2)c1C(=O)O`, for which the Potency result was “inactive”. The result for `O=S(=O)(Nc1cccc2ncccc12)c1cccs1` reads 4.47 µM (active). Turning to `O=C(c1ccc(Br)cc1)C(CN1CCOCC1)c1ccccc1` (stereo unspecified), the Potency is 7.08 µM (active).

For the molecule `CCOC(=O)c1c(C)nc(C)c(C(=O)OCC)c1-c1ccc(Br)cc1`, the Potency was 12.6 µM (active). The same measure for `CC(C)N=C(NS(=O)(=O)c1ccccc1)C(Cl)(Cl)Cl`: 5.01 µM (active). The same measure for `CC(Oc1ccccc1F)C(=O)Nc1ccc2ccccc2c1` (stereo unspecified): “inactive”; for `O=C(c1ccc([N+](=O)[O-])cc1)n1nc(-c2ccccc2)nc1NCc1ccc(F)cc1`: “inactive”. As to `CCN(CC)S(=O)(=O)c1cccc(NC(=O)c2cc(-c3cccs3)nn2-c2ccccc2)c1`, the Potency was 11.2 µM (active).

For the molecule `O=C(Nc1ccccc1SCC1CSc2nc3ccccc3c(=O)n21)c1cccc(Cl)c1` (stereo unspecified), the Potency was 11.2 µM (active). In the case of `CCN(CC)S(=O)(=O)c1cc(NC(=O)C(C)OC(=O)c2[nH]c(C)c(C(C)=O)c2C)ccc1C` (stereo unspecified), the Potency is 4.47 µM (active). The result for `O=C(Cc1cccc2ccccc12)Nc1ccccc1C(=O)O` reads “inactive”; that for `COc1ccc(C2c3c(ncn(CCN4CCOCC4)c3=N)Oc3ccc4ccccc4c32)cc1OC` (stereo unspecified), 4.47 µM (active). For the molecule `Cn1nnnc1Sc1ncnc2scc(-c3ccsc3)c12`, the Potency is 4.47 µM (active). The same measure for `O=C(COc1ccc(Cl)cc1)Nc1cc(S(=O)(=O)N2CCCCC2)ccc1N1CCCCC1`: 5.62 µM (active); for `Cn1nc(C(F)(F)F)c(C(=O)Nc2ccc(F)cc2F)c1Sc1ccc(C(F)(F)F)cc1`: 12.6 µM (active); for `COc1ccc(-c2cn(-c3ccccc3)c3[n+]2CCS3)cc1`: 3.16 µM (active). The same measure for `C=C(C)n1c(=O)n(Cc2ccccc2C)c2ccccc21`: 12.6 µM (active). Regarding `O=C(Nc1ccccc1C(=O)Nc1ccccc1C(=O)O)c1ccccc1`, the Potency entry is “inactive”. Turning to `O=C(c1cccc(S(=O)(=O)N2CCc3ccccc32)c1)N1CCN(c2ccccc2)CC1`, the Potency is 14.1 µM (active). The same measure for `CCOc1cc(/C=C2/C(=O)ON=C2C)ccc1OCc1ccccc1`: “inactive”; for `Cc1cc(C)cc(CC(Cc2nc3ccccc3[nH]2)c2nc3ccccc3[nH]2)c1` (stereo unspecified): 2.24 µM (active); for `Cc1ccccc1-c1nc(CS(=O)CC(=O)NC(C)CCc2ccccc2)c(C)o1` (stereo unspecified): “inactive”. For `CC(=O)Nc1sc(C)c(C)c1C(=O)OCC(=O)N(CC(C)C)C1CCS(=O)(=O)C1` (stereo unspecified), the Potency is 12.6 µM (active). The result for `Cc1ccc2cc(C)c(SCC(=O)NCc3ccco3)nc2c1` reads “inactive”. The result for `COc1ccc(CCNS(=O)(=O)c2ccc(Br)s2)cc1` reads “inactive”. The result for `COc1cc2c(O)c3c(c(-c4ccc5c(c4)OCO5)c2cc1OC)C(=O)OC3` reads 10 µM (active); that for `Cc1c(/C=N/NC(=O)c2cccs2)c2ccccc2n1Cc1ccccc1Cl`, 4.47 µM (active). Consider `COCCNC(=O)c1cccc(OC2CCN(Cc3ccc(C(C)C)cc3)CC2)c1`, for which the Potency is 14.1 µM (active). For the molecule `CC(C)CC1NC(=S)N(Cc2ccccc2)C1=O` (stereo unspecified), the Potency was 5.01 µM (active).

Consider `Cc1cccc(N(Cc2ccccc2)C(=O)CSC(C)C(=O)Nc2cc(C)on2)c1` (stereo unspecified), for which the Potency was 11.2 µM (active). The same measure for `CCOc1ccc2c(c1)sc(N)[n+]2Cc1cc(C)cc2cccnc12`: 5.62 µM (active); for `CN(C)S(=O)(=O)c1cccc(NC(=S)N/N=C/c2cc(Br)ccc2O)c1`: 3.55 µM (active); for `Cc1ccc(S(=O)(=O)Nc2cccc3cccnc23)c([N+](=O)[O-])c1`: 5.01 µM (active).

In the case of `c1ccc(SCc2cn(C[C@H]3CC[C@@H]([C@@H]4CC[C@H](Cn5cc(CSc6ccccc6)nn5)O4)O3)nn2)cc1`, the Potency is 14.1 µM (active). For the molecule `CCCCNC(=O)c1onc(CSc2cccc3ccccc23)c1C(=O)O`, the Potency result is “inactive”.

`CCOC(=O)C1=C(NC(=S)NC(=O)c2ccccc2)c2ccccc2CC1(C)CC` (stereo unspecified): the Potency is 11.2 µM (active). The result for `COCCn1c(SCC(=O)Nc2ncc(Cl)c(C)c2Cl)nc2ccccc21` reads “inactive”. The result for `COc1ccc(C)cc1S(=O)(=O)N1CCN(S(=O)(=O)c2cc(C(=O)O)ccc2C)CC1` reads 11.2 µM (active); that for `CCO[C@H]1OC(C(=O)N2CCN(Cc3ccc4c(c3)OCO4)CC2)=C[C@@H](c2ccc(C(F)(F)F)cc2)[C@@H]1CCCO`, 3.55 µM (active). For `Cn1nc([N+](=O)[O-])nc1Sc1nnc(-c2ccccc2)o1`, the Potency is 11.2 µM (active). The same measure for `O=[N+]([O-])c1ccc(CNC2CCCc3ccccc32)cc1` (stereo unspecified): “inactive”. For `O=C(NC1CCS(=O)(=O)C1)/C(=C\c1ccc(F)cc1)NC(=O)c1ccccc1` (stereo unspecified), the Potency is 15.8 µM (active).

Regarding `C#CCOCCOCCOCCNc1nc(N2CCN(C(=O)Cn3cc(CC(C)O)nn3)CC2)nc(N2CCN(C(=O)[C@H](C)n3cc(CCCN=C(N)N)nn3)CC2)n1` (stereo partly specified), the Potency entry was “inactive”.

Regarding `CC(C)/C=C/CN1CCN(CCCc2ccccc2)C(CCO)C1` (stereo unspecified), the Potency was 12.6 µM (active). Regarding `CCC(=O)NCCc1cc2ccc(C)cc2[nH]c1=O`, the Potency result is “inactive”.

Regarding `Cc1ccc(NC(=O)c2ccc(Nc3c([N+](=O)[O-])cc([N+](=O)[O-])cc3[N+](=O)[O-])cc2)cc1`, the Potency was 3.16 µM (active). The same measure for `COc1cccc(NC(=O)CSc2ccc3nnc(CCNC(=O)c4ccccc4)n3n2)c1`: 15.8 µM (active); for `COc1cccc(N/C(SCc2cccc([N+](=O)[O-])c2)=C(/C#N)C(N)=O)c1`: “inactive”; for `CCC(=O)N1CCc2cc(S(=O)(=O)N3CCCCCC3)ccc21`: 12.6 µM (active). The same measure for `O=[N+]([O-])/C=C\c1ccc(N2CCCC2)c(F)c1`: “inactive”. The result for `O=C(COc1ccccc1)N1c2ccccc2Sc2ccccc21` reads 14.1 µM (active).

In the case of `COc1ccc2c(C)c(CCC(=O)NC3CC3)c(=O)oc2c1C`, the Potency is 3.98 µM (active). The result for `Nc1nonc1-n1nnc(C(=O)N/N=C/c2ccc(Cl)cc2)c1-c1ccc2c(c1)OCO2` reads 0.0562 µM (active); that for `COc1ccccc1-c1cc(C(=O)N/N=C/c2sccc2C)c2ccccc2n1`, 3.98 µM (active); that for `COc1ccc(NC(=S)N(CCCN2CCCCCC2)Cc2cccs2)cc1`, 11.2 µM (active).

`OC1C2(Cc3ccccc3)CN3CCN(C2)CC1(Cc1ccccc1)C3` (stereo unspecified): the Potency was 2 µM (active).

With `O=C(c1ccccc1Br)N1CCN(c2ccccn2)CC1`, the Potency result is “inactive”. The same measure for `C[C@H]1CN=C2N(CCNC(=O)CCC3CCCCC3)[C@H](Cc3ccc(O)cc3)CN21`: 11.2 µM (active). Take `CCCN1CCc2c(sc3nc(SCC)n(-c4ccc(OC)cc4)c(=O)c23)C1`: the Potency is 1.26 µM (active). With `C=CCC1(O)C(=O)N2C(=C1C(=O)OCC)c1ccc3ccccc3c1CC2(C)C` (stereo unspecified), the Potency was 11.2 µM (active). The result for `O=C(COc1cccc2ccccc12)Nc1ccc(Cl)cc1C(=O)O` reads “inactive”; that for `O=C(N/N=C/c1ccccn1)c1cc([N+](=O)[O-])cc([N+](=O)[O-])c1`, 10 µM (active); that for `CSc1ccc(CNC(=O)C(C)n2nc(C)c3c(C)n(-c4ccccc4)nc3c2=O)cc1` (stereo unspecified), 14.1 µM (active).
